Test results from PubChem BioAssay (Tox21).
Inconclusive results are not listed. A call without a number means that no potency is given here. Calls of active or inactive are those of the source. Unless noted, calls come from the whole dose curve; as a rule, active = well fitted curve in the direction sought with a large enough effect in the repeat runs; inconclusive = weak or mixed curves; inactive = no such curve, though single readings can be large; an effect the other way counts as inactive or inconclusive.

Assays:
[1] = qHTS assay to identify small molecule agonists of the progesterone receptor (PR) signaling pathway - cell viability counter screen (AID 1346799; calls by dose curve; note: nearly all actives have a fitted effect of over 45% in size)
In short: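 Here, 3,000 PR-UAS-bla HEK293T cells per well were treated with compounds for 16 hr after a 6 hr preincubation at 37C and 5% CO2; cell viability is the CellTiter-Glo luminescence signal.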

[2] = qHTS assay to identify small molecule agonists of the TGF-beta/Smad signaling pathway - cell viability counter screen (AID 1346829); note: top concentration of the series differs between compounds; nearly all actives have a fitted effect of over 45% in size
In short: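 Luminescence from CellTiter-Glo, read after a 30 min room-temperature incubation, gives cell viability of SBE-bla HEK 293T cells treated 5 hr with compounds at 37 C.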

[3] = qHTS assay to identify small molecule agonists of the TGF-beta/Smad signaling pathway (AID 1346859; active = well fitted activation curve with a large enough effect in the signal ratio in the repeat runs, not every such curve was filed as active; the % refers to the signal ratio; note: series mostly up to about 77 µM)
In short: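 Each well held 4,000 SBE-bla HEK 293T cells incubated overnight before compound addition; 5 hr later the cleavable FRET substrate went on for 2 hr at room temperature, and fluorescence was read at two emissions.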

[4] = molecular target: Thyrotropin-releasing hormone receptor (Homo sapiens) (UniProt P34981); test: qHTS assay to identify small molecule antagonists of the thyrotropin-releasing hormone receptor (TRHR) signaling pathway (AID 1346877; active = well fitted inhibition curve with a large enough effect in the repeat runs, not every such curve was filed as active; note: series mostly up to about 51 µM)
Chain of Thyrotropin-releasing hormone receptor (Homo sapiens) (P34981 whole entry, looked up): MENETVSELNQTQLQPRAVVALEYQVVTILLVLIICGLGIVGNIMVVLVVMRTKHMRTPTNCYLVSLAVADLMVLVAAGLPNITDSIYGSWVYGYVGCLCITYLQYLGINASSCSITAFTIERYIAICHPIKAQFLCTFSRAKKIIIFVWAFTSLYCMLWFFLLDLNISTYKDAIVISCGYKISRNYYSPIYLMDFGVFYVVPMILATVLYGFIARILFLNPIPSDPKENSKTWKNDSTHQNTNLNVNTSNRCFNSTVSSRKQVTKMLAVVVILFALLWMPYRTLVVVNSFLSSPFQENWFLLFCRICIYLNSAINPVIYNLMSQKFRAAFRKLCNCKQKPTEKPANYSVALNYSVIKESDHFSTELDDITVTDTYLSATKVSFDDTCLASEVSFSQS
In short: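 Following an 18 h incubation at 37 °C and a 2 h calcium dye load, TRHR-HEK293 cells were exposed to compound (5 min, room temperature) and challenged with TRH, 1 nM final.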

[5] = molecular target: Thyrotropin-releasing hormone receptor (Homo sapiens) (UniProt P34981); test: qHTS assay to identify small molecule agonists of the thyrotropin-releasing hormone receptor (TRHR) signaling pathway (AID 1346891; calls by dose curve; note: series mostly up to about 58 µM)
In short: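 Screening of agonists relied on calcium signalling in HEK293 cells expressing human TRHR: dye loading 2 h at 37 °C preceded compound addition and a 3-min fluorescence time course.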

[6] = Human pregnane X receptor (PXR) small molecule agonists, qHTS cell viability counter screen (AID 1346977); note: nearly all actives have a fitted effect of over 50% in size
In short: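 Tox21 qHTS format; PXR-Luc HepG2, 2,000/well, charcoal-stripped FBS 5%. Cpd exposure 24hr. Read: CellTiter-Fluor fluorescence, multiplexed with luciferase.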

[7] = Caspase-3/7 induction in CHO-K1 cells by small molecules, qHTS cell viability counter screen (AID 1346979); note: nearly all actives have a fitted effect of over 35% in size; note: potency is the fitted concentration of half-maximal effect
In short: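 CellTiter-Fluor viability check, qHTS format: wild-type CHO-K1, 16hr compound treatment, 1hr reagent incubation, fluorescence read.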

[8] = molecular target: Nuclear receptor subfamily 1 group I member 2 (Homo sapiens) (UniProt O75469); test: Human pregnane X receptor (PXR) small molecule agonists, qHTS assay (AID 1346982); note: nearly all actives have a fitted effect of over 35% in size
Chain of Nuclear receptor subfamily 1 group I member 2 (Homo sapiens) (O75469 whole entry, looked up): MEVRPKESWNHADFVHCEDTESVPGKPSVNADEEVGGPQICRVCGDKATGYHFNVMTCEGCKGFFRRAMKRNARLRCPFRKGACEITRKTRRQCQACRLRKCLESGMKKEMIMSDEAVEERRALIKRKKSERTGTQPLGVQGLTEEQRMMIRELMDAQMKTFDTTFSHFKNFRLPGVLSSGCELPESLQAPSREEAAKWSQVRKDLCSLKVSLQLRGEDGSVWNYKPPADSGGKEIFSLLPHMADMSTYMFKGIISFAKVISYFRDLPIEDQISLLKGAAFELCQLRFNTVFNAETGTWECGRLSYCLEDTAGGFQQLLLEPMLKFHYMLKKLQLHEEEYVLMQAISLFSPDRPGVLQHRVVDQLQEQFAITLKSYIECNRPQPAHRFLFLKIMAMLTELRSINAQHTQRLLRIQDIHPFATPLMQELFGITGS
In short: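 Compound-induced hPXR transactivation of a CYP3A4 luciferase reporter was scored in HepG2 PXR-Luc cells over 24 hr at 37 C, 5% CO2, by luminescence.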

[9] = molecular target: Cytochrome P450 2D6 (Homo sapiens) (UniProt P10635); test: Cytochrome P450 Family 2 Subfamily D Member 6 (CYP2D6) small molecule antagonists: luciferase reporter qHTS assay (AID 1671196); note: nearly all actives have a fitted effect of over 50% in size; note: potency is the fitted concentration of half-maximal effect
Chain of Cytochrome P450 2D6 (Homo sapiens) (P10635 whole entry, looked up): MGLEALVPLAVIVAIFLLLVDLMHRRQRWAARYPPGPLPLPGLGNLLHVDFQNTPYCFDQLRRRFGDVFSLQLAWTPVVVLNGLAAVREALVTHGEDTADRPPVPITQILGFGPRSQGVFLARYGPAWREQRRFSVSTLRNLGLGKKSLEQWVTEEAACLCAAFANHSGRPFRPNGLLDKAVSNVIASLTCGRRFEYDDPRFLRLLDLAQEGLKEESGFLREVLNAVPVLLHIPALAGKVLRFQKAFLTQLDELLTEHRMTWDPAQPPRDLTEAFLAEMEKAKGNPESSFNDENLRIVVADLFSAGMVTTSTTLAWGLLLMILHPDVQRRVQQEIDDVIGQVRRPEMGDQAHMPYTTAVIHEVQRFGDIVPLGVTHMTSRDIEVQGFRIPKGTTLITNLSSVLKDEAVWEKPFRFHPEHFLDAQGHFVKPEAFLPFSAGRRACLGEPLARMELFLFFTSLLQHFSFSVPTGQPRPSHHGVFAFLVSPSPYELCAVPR
In short: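 Each well received CYP2D6 with its proluciferin substrate and chemical, sat 10 min, then got NADPH regeneration solution for 1 h at room temperature. Luminescence in RLU served as the activity measure.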

[10] = molecular target: Cytochrome P450 2C19 (Homo sapiens) (UniProt P33261); test: Cytochrome P450 Family 2 Subfamily C Member 19 (CYP2C19) small molecule antagonists: luciferase reporter qHTS assay (AID 1671197); note: nearly all actives have a fitted effect of over 65% in size; note: potency is the fitted concentration of half-maximal effect
Chain of Cytochrome P450 2C19 (Homo sapiens) (P33261 whole entry, looked up): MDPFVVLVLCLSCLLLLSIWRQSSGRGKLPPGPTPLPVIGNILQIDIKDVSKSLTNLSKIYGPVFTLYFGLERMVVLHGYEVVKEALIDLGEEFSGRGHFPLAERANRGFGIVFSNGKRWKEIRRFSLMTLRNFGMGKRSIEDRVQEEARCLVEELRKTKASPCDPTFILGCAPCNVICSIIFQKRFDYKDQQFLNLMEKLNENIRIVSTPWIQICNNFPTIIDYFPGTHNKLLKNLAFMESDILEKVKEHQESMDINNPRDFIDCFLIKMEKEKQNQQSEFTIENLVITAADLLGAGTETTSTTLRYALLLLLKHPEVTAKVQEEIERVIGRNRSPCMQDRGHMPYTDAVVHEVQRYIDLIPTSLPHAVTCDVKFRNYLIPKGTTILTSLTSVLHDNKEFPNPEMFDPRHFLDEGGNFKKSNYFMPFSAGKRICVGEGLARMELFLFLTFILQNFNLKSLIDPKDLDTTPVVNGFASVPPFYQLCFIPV
In short: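 CYP2C19 P450-Glo, 1536-well qHTS. Cpd + enzyme/proluciferin substrate 10 min RT; + NADPH regen, 37C 1 h; stop with luciferin detection reagent, 20 min RT, luminescence (RLU). Pos ctrl ketoconazole.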

[11] = molecular target: Progesterone receptor (Homo sapiens) (UniProt P06401); test: qHTS assay to identify small molecule antagonists of the progesterone receptor (PR) signaling pathway (AID 1346795; active = well fitted inhibition curve with a large enough effect in the signal ratio in the repeat runs, not every such curve was filed as active; the % refers to the signal ratio)
Chain of Progesterone receptor (Homo sapiens) (P06401 whole entry, looked up): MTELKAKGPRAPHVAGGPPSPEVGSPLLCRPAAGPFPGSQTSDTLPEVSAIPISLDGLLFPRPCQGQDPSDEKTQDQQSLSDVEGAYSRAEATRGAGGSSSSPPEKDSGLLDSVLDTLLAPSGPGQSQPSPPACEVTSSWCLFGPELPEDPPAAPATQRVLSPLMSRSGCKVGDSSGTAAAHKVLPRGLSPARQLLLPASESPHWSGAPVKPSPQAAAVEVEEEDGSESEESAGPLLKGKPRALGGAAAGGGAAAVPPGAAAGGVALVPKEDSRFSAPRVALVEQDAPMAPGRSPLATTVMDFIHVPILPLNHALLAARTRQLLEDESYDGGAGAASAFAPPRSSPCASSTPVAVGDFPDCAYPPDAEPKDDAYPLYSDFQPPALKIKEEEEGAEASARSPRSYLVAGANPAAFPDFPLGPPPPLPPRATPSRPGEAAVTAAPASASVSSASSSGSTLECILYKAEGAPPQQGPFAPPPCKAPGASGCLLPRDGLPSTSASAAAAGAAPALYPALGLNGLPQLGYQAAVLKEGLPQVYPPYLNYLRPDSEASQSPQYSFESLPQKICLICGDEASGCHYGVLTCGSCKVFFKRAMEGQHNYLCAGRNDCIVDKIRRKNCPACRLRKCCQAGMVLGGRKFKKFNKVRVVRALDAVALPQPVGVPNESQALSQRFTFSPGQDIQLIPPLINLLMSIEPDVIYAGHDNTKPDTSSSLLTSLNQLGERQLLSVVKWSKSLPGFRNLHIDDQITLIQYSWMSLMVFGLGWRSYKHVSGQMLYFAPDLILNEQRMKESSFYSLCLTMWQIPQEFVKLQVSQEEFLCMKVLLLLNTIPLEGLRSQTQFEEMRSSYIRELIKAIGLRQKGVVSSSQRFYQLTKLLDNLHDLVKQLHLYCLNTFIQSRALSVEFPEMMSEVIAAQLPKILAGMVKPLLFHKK
In short: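 In HEK293T cells bearing the PR-UAS-bla reporter, compound effects on promegestone-driven (1 nM) beta-lactamase expression are assessed after 16 hr using a fluorescent FRET substrate incubated 2 hr at room temperature.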

[12] = qHTS assay to identify small molecule antagonists of the TGF-beta/Smad signaling pathway - cell viability counter screen (AID 1346824); note: nearly all actives have a fitted effect of over 50% in size
In short: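 SBE-bla HEK 293T cells were plated overnight at 37 C, then given compounds in DMSO plus TGF-beta1 (added as 0.25 ng/mL solution) for 5 hr. After the bla read, CellTiter-Glo was added to the same wells and luminescence read after 30 min at room temperature.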

[13] = Caspase-3/7 induction in HepG2 cells by small molecules, qHTS assay (AID 1346978); note: nearly all actives have a fitted effect of over 15% in size
In short: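 Wild-type HepG2 cells (2,000/well) were settled 5 h at 37 C, 5% CO2, then exposed to compounds in DMSO for 17 h. Caspase-3/7 activity was read by luminescence 30 min after adding Caspase-Glo 3/7 reagent at room temperature.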

[14] = Caspase-3/7 induction in CHO-K1 cells by small molecules, qHTS assay (AID 1346980); note: nearly all actives have a fitted effect of over 15% in size
In short: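 Wild-type cells were seeded at 1,500 per well and settled 5 hr at 37 C, 5% CO2, then exposed to DMSO-dissolved compounds for 17 hr. Caspase-Glo 3/7 reagent was added, and luminescence was read after 30min at room temperature.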

[15] = Caspase-3/7 induction in HepG2 cells by small molecules, qHTS cell viability counter screen (AID 1346981); note: series mostly up to about 92 µM; nearly all actives have a fitted effect of over 30% in size
In short: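 Viability determined by CellTiter-Fluor fluorescence in HepG2 wells also used for the luminescent Caspase-Glo 3/7 read. Compounds were present for 16 hr at 37 C, 5% CO2 before reagent addition.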

[16] = molecular target: Nuclear receptor subfamily 1 group I member 2 (Rattus norvegicus) (UniProt Q9R1A7); test: Rat pregnane X receptor (rPXR) activation by small molecules, qHTS assay (AID 1346983); conditions: rPXR luciferase reporter cells, One-Glo luminescence, 24 h; max activation: hits give high values; note: potency is the fitted concentration of half-maximal effect; nearly all actives have a fitted effect of over 20% in size
Chain of Nuclear receptor subfamily 1 group I member 2 (Rattus norvegicus) (Q9R1A7 whole entry, looked up): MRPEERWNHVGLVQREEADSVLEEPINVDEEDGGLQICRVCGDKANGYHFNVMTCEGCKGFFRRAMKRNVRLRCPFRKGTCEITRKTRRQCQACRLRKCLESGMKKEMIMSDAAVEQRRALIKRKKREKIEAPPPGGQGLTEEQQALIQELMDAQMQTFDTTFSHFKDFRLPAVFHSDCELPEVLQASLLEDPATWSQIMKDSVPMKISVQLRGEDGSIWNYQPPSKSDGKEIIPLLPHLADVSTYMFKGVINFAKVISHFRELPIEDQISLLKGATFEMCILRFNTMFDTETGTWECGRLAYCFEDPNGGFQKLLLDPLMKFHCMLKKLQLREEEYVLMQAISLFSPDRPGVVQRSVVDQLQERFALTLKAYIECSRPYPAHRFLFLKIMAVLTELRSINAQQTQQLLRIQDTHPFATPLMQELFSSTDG
In short: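 Cell-based rPXR luciferase reporter assay, 2,000 cells per well, rested 5hr at 37 C before compound addition in DMSO, then 24 hr at 37 C. One-Glo reagent was added and luminescence read after 30 min at room temperature.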

[17] = molecular target: Nuclear receptor subfamily 1 group I member 2 (Homo sapiens) (UniProt O75469); test: CYP3A4 induction through human pregnane X receptor (PXR) by small molecules, qHTS assay (AID 1346984); note: potency is the fitted concentration of half-maximal effect; nearly all actives have a fitted effect of over 40% in size
In short: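 Readings come from a luciferase reporter: DPX-2 cells, which are HepG2 cotransfected with PXR and a CYP3A4-promoter construct, were exposed to test compounds for 24 h at 37C before One-Glo detection.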

[18] = molecular target: Nuclear receptor subfamily 1 group I member 2 (Homo sapiens) (UniProt O75469); test: Human pregnane X receptor (PXR) activation by small molecules, qHTS assay (AID 1346985); note: nearly all actives have a fitted effect of over 40% in size
In short: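 DPX-2 cells (HepG2 co-transfected with a PXR response element and a CYP3A4-promoter luciferase construct) were seeded at 2,000 per well, rested 5 hr at 37C, then exposed to DMSO-dissolved compounds for 24 hr. Activation was read as luciferase luminescence.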

[19] = qHTS assay to identify small molecule antagonists of the progesterone receptor (PR) signaling pathway - cell viability counter screen (AID 1346798); note: series mostly up to about 92 µM; nearly all actives have a fitted effect of over 50% in size
In short: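 Following a 4 hr attachment, PR-UAS-bla HEK293T cells in charcoal-stripped FBS medium were exposed to compounds with R5020 for 16 hr; CellTiter-Glo was added and luminescence read after 30 min at room temperature.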

Compound | Potency [1] | outcome [2] | outcome [3] | outcome [4] | outcome [5] | Potency [6] | Potency [7] | Potency [8] | Potency [9] | Potency [10] | Potency [11] | outcome [12] | Potency [13] | Potency [14] | Potency [15] | Potency [16] | Potency [17] | Potency [18] | Potency [19]
O=Cc1ccc(Cl)c([N+](=O)[O-])c1 | inactive | inactive | inactive | inactive | inactive | inactive | 68.6 µM (active) | inactive | 35.6 µM (active) | 22.4 µM (active) |  |  |  |  |  |  |  |  | 
Sc1nc(S)nc(S)n1 | inactive | inactive | inactive | inactive | inactive | inactive | inactive | inactive |  | inactive | inactive | inactive | inactive | inactive | inactive |  |  |  | 
CC(=O)OCC(=O)[C@@]1(O)CC[C@H]2[C@@H]3CCC4=CC(=O)C=C[C@]4(C)[C@@]3(F)[C@@H](O)C[C@@]21C | inactive | inactive | inactive | inactive | inactive |  |  | inactive | inactive | inactive |  | inactive | inactive | inactive |  | 8.91 µM (active) | 0.631 µM (active) | inactive | 
O=C(Cl)c1ccc(F)c(Cl)c1 |  | inactive | inactive | inactive | inactive |  |  | inactive |  | inactive | inactive | inactive | inactive |  |  |  |  |  | inactive
C[C@]12CCC(=O)C=C1[C@@H]1C[C@@H]1[C@H]1[C@@H]3[C@@H]4C[C@@H]4[C@@]4(CCC(=O)O4)[C@@]3(C)CC[C@@H]12 |  | inactive |  | inactive | inactive | inactive |  | inactive |  | 0.871 µM (active) |  | inactive | inactive | inactive | inactive |  | 11.2 µM (active) |  | inactive
CCCc1nc(C)c2c(=O)[nH]c(-c3cc(S(=O)(=O)N4CCN(CC)CC4)ccc3OCC)nn12 |  | inactive | inactive |  |  | inactive | inactive |  | inactive | inactive | inactive | inactive | inactive |  | inactive | 3.55 µM (active) |  |  | inactive
